A short description of assay [1]: Quantitative High-Throughput drug screen in 47 multiple myeloma cell lines against the NCATS MIPE library collection: KMM1_JCRB cell viability assay (AID 1918960). Also: nearly all actives have a fitted effect of over 30% in size.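 As to viability (% of DMSO): 100% = DMSO-treated cells and 0% = medium-only wells.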 The method, boiled down:
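CellTiter-Glo luminescence after 48 h exposure gives viability, scaled between DMSO-only (100%) and media-only (0%) controls. Library compounds are pinned onto 500 myeloma cells per well, incubated at 37C with 5% CO2.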

Assay [2] in a line: Quantitative High-Throughput drug screen in 47 multiple myeloma cell lines against the NCATS MIPE library collection: Karpas417_ECACC cell viability assay (AID 1918961). To be noted: Karpas417 myeloma viability, CellTiter-Glo ATP luminescence, 48 h; viability (% of DMSO): at 45.8 µM (top of the series). The method, boiled down:
(§1)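 Luminescent ATP measurement with CellTiter-Glo gives viability, scaled between DMSO-only wells (100%) and media-only wells (0%). Cells, 500 per well, faced library compounds for 48 hours at 37C.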

A short description of assay [3]: Quantitative High-Throughput drug screen in 47 multiple myeloma cell lines against the NCATS MIPE library collection: KHM11_PLB cell viability assay (AID 1918962). Also: nearly all actives have a fitted effect of over 35% in size. The method, boiled down: (§2)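 qHTS of the MIPE 4.0 collection: 500 myeloma cells/well, 48 h drug exposure at 37C in 5% CO2, then CellTiter-Glo for 5 min at room temperature before luminescence reading.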

A short description of assay [4]: Quantitative High-Throughput drug screen in 47 multiple myeloma cell lines against the NCATS MIPE library collection: JIM3_ECACC cell viability assay (AID 1918963; also: nearly all actives have a fitted effect of over 35% in size). Summed up:
as §2

A short description of assay [5]: Quantitative High-Throughput drug screen in 47 multiple myeloma cell lines against the NCATS MIPE library collection: INA6_PLB cell viability assay (AID 1918965; also: nearly all actives have a fitted effect of over 55% in size). The method, boiled down:
as §1

Assay [6] in a line: Quantitative High-Throughput drug screen in 47 multiple myeloma cell lines against the NCATS MIPE library collection: JJN3_DSMZ cell viability assay (AID 1918966; also: nearly all actives have a fitted effect of over 50% in size). Summed up:
as §2

A short description of assay [7]: Quantitative High-Throughput drug screen in 47 multiple myeloma cell lines against the NCATS MIPE library collection: Karpas25_ECACC cell viability assay (AID 1918968; also: nearly all actives have a fitted effect of over 35% in size). The method, boiled down: as §2
Assay [8] in a line: Quantitative High-Throughput drug screen in 47 multiple myeloma cell lines against the NCATS MIPE library collection: KMS12BM_JCRB cell viability assay (AID 1918971). Also: nearly all actives have a fitted effect of over 35% in size. Summed up: (§3)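 Myeloma cell lines, 500 cells per well, exposed to MIPE 4.0 library compounds for 48 h at 37C, 5% CO2. Viability from ATP by CellTiter-Glo luminescence; normalised to DMSO (100%) and media-only (0%) wells.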

Assay [9] can be described thus: Quantitative High-Throughput drug screen in 47 multiple myeloma cell lines against the NCATS MIPE library collection: KMS12PE_JCRB cell viability assay (AID 1918972). Also: nearly all actives have a fitted effect of over 30% in size. Summed up:
as §1

A short description of assay [10]: Quantitative High-Throughput drug screen in 47 multiple myeloma cell lines against the NCATS MIPE library collection: KMS20_JCRB cell viability assay (AID 1918973). Also: nearly all actives have a fitted effect of over 45% in size. Summed up: as §2
A short description of assay [11]: Quantitative High-Throughput drug screen in 47 multiple myeloma cell lines against the NCATS MIPE library collection: KMS21BM_JCRB cell viability assay (AID 1918974). To be noted: ATP luminescence, 48 h; viability: at 45.8 µM (top of the series) unless noted. Summed up: as §2
Assay [12] is described as follows: Quantitative High-Throughput drug screen in 47 multiple myeloma cell lines against the NCATS MIPE library collection: KMS26_JCRB cell viability assay (AID 1918975). Also: nearly all actives have a fitted effect of over 45% in size. Summed up:
as §3

Assay [13] can be described thus: Quantitative High-Throughput drug screen in 47 multiple myeloma cell lines against the NCATS MIPE library collection: MMM1_PLB cell viability assay (AID 1918976). Also: nearly all actives have a fitted effect of over 35% in size. The method, boiled down: (§4)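 qHTS format: cells plated (500/well), pin-dosed with MIPE 4.0 compounds, kept 48 h at 37 °C. Readout was CellTiter-Glo luminescence, median RLU.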
Assay [14] is described as follows: Quantitative High-Throughput drug screen in 47 multiple myeloma cell lines against the NCATS MIPE library collection: MOLP8_DSMZ cell viability assay (AID 1918977). Also: nearly all actives have a fitted effect of over 45% in size. Summed up:
as §4

A short description of assay [15]: Quantitative High-Throughput drug screen in 47 multiple myeloma cell lines against the NCATS MIPE library collection: NCIH929_DSMZ cell viability assay (AID 1918978). Also: nearly all actives have a fitted effect of over 35% in size. Summed up:
as §4

A short description of assay [16]: Quantitative High-Throughput drug screen in 47 multiple myeloma cell lines against the NCATS MIPE library collection: OCIMY1_PLB cell viability assay (AID 1918979). Also: nearly all actives have a fitted effect of over 35% in size. Summed up: as §4
The nature of assay [17]: Quantitative High-Throughput drug screen in 47 multiple myeloma cell lines against the NCATS MIPE library collection: MM1S_ATCC cell viability assay (AID 1918980). Also: nearly all actives have a fitted effect of over 45% in size. The method, boiled down:
as §4

A short description of assay [18]: Quantitative High-Throughput drug screen in 47 multiple myeloma cell lines against the NCATS MIPE library collection: JIM1_ECACC cell viability assay (AID 1918964). Summed up: as §2
A short description of assay [19]: Quantitative High-Throughput drug screen in 47 multiple myeloma cell lines against the NCATS MIPE library collection: H1112_PLB cell viability assay (AID 1918967; also: nearly all actives have a fitted effect of over 30% in size). The method, boiled down: as §2
Assay [20] in a line: Quantitative High-Throughput drug screen in 47 multiple myeloma cell lines against the NCATS MIPE library collection: KMS27_JCRB cell viability assay (AID 1918970). Also: nearly all actives have a fitted effect of over 30% in size. The method, boiled down: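 Viability inhibition screen, 48 h compound exposure, luminescent ATP read-out.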

Records with an inconclusive call do not appear. Calls of active or inactive are those of the source. Calls follow the shape of the dose curve; as a rule, active = well fitted curve in the direction sought with a large enough effect; inconclusive = small, poorly fitted or top-dose-only effect, or another doubt; inactive = no such curve, though single readings can be large; an effect the other way counts as inactive or inconclusive.
Potency is read from the fitted curve at half-maximal effect.

As to `CC[C@@H]1C(=O)N(C)c2cnc(Nc3ccc(C(=O)NC4CCC(N5CCN(CC6CC6)CC5)CC4)cc3OC)nc2N1C(C)C` (stereo not given in full), the Potency was 0.0526 µM (active) in assay [1]; 3.32 µM (active) in assay [2]; 8.33 µM (active) in assay [3]; 0.0418 µM (active) in [4]; 0.187 µM (active) in assay [5]; 2.64 µM (active) in [6]. Moreover, the Potency in assay [7] is 5.26 µM (active); in assay [8] it was 0.0743 µM (active); in [9], 2.96 µM (active); in assay [10], 4.18 µM (active); in [11], 0.935 µM (active); in [12], 5.26 µM (active). In addition, the Potency was 7.43 µM (active) in [13]; 3.72 µM (active) in assay [14]; 1.32 µM (active) in [15]; 0.264 µM (active) in [16]; 1.32 µM (active) in assay [17].

Turning to `CC(=O)OCCN1C(=O)c2c(C)nc3ccc(S(=O)(=O)N4CCOCC4)cc3c2C1=O`, the Potency result in assay [1], in assay [4], in assay [18], in assay [5], in [7] and in [8] was “inactive” each time. The Potency result in assay [9], in [14] and in assay [15] was “inactive” each time. Also, in assay [2], the viability (% of DMSO) is 109% (active).

With `Cc1c(C)n(Cc2ccc(-c3ccccc3C(=O)O)cc2)c2ccc(C(=O)N[C@@H](C)c3ccc([N+](=O)[O-])cc3)cc12`, the Potency was 0.935 µM (active) in assay [1]; 0.0187 µM (active) in [2]; 13.2 µM (active) in assay [4]; 0.0935 µM (active) in assay [18]; 18.7 µM (active) in [5]; 18.7 µM (active) in assay [19]. The Potency in assay [7] was 5.26 µM (active); in assay [20], 0.0833 µM (active); in assay [9] it was 0.118 µM (active); in [10], 11.8 µM (active); in [11] it was 0.148 µM (active); in [15], 26.4 µM (active). Besides, the Potency in [17] is 5.26 µM (active).

As for `CC[C@@H]1C(=O)N(C)c2cnc(Nc3ccc(C(=O)NC4CCN(C)CC4)cc3OC)nc2N1C1CCCC1`, the Potency in [1] is 0.0235 µM (active); in assay [2], 1.87 µM (active); in assay [4] it was 0.0235 µM (active); in assay [5], 0.0833 µM (active); in assay [6] it was 7.43 µM (active); in assay [7] it was 4.69 µM (active). Also, the Potency in assay [8] was 0.0235 µM (active); in assay [9] it was 1.66 µM (active); in assay [10], 6.62 µM (active); in [14], 4.69 µM (active); in assay [15] it was 2.35 µM (active); in assay [16], 0.469 µM (active). For the same compound, in [17], the Potency is 4.18 µM (active).

Consider `CC(C)c1cc(-c2n[nH]c(=O)n2-c2ccc3c(ccn3C)c2)c(O)cc1O`, for which the Potency in assay [1] was 0.0372 µM (active); in assay [2] it was 0.0166 µM (active); in assay [4], 0.0264 µM (active); in [18], 0.0148 µM (active); in [5], 0.0264 µM (active); in [6], 0.0418 µM (active). The Potency in [7] is 0.0209 µM (active); in assay [20], 0.0264 µM (active); in [8], 0.0372 µM (active); in assay [9] it was 0.0332 µM (active); in [10], 0.0296 µM (active); in assay [12] it was 0.0372 µM (active). The Potency in assay [13] is 0.0743 µM (active); in [15] it was 0.0209 µM (active); in assay [16], 0.0469 µM (active); in assay [17], 0.059 µM (active).

`Cc1cc(CN2CCN(c3c(Br)cnc4nc(-c5ccc(N6CCN(C)CC6)cc5)[nH]c34)CC2)no1`: the Potency entry in assay [1], in [2] and in assay [20] was “inactive” each time. The Potency in [3] was 5.26 µM (active); in [4] it was 7.43 µM (active); in assay [5] it was 2.64 µM (active); in assay [6], 10.5 µM (active); in assay [7], 3.32 µM (active); in assay [8], 18.7 µM (active). The Potency in assay [10] is 2.35 µM (active); in assay [12] it was 7.43 µM (active); in assay [14], 7.43 µM (active); in assay [15] it was 2.35 µM (active); in assay [16], 14.8 µM (active); in assay [17], 5.9 µM (active).

With `COc1cc2c(Nc3ccc(NC(=O)c4ccccc4)cc3)ncnc2cc1OCCCN1CCOCC1`, the Potency is 6.62 µM (active) in [1]; 8.33 µM (active) in [3]; 23.5 µM (active) in assay [6]; 10.5 µM (active) in assay [10]; 37.2 µM (active) in assay [12]; 16.6 µM (active) in assay [15]. For the same compound, in [16], the Potency was 23.5 µM (active). In assay [2], the viability (% of DMSO) is 112% (active). In assay [18], the Potency result was “inactive”.

`COc1cccc2nc(-c3cccs3)nc(NN3C(=O)C=C(C)C3=O)c12`: the Potency in [1] was 0.118 µM (active); in assay [2], 0.0526 µM (active); in assay [3], 0.0526 µM (active); in [4], 0.148 µM (active); in assay [18], 0.105 µM (active); in [6], 1.18 µM (active). In addition, the Potency in assay [19] is 1.18 µM (active); in assay [7], 0.0264 µM (active); in assay [20], 0.235 µM (active); in assay [8] it was 0.105 µM (active); in [9], 0.118 µM (active); in assay [10], 0.059 µM (active). The Potency was 0.235 µM (active) in assay [11]; 2.96 µM (active) in assay [12]; 5.9 µM (active) in [13]; 0.187 µM (active) in assay [16]; 0.418 µM (active) in assay [17].

On to `CC(C)=CCCC(C)=CCCC(C)=CCSc1ccccc1C(=O)O`, for which the Potency was 0.187 µM (active) in assay [1]; 0.235 µM (active) in assay [2]; 1.18 µM (active) in [3]; 1.18 µM (active) in assay [6]; 2.35 µM (active) in [7]; 1.66 µM (active) in [8]. Moreover, the Potency was 5.26 µM (active) in assay [10]; 5.9 µM (active) in [11]; 4.18 µM (active) in assay [12]; 1.32 µM (active) in assay [13]; 1.48 µM (active) in [14]; 0.526 µM (active) in assay [15]. Moreover, the Potency in assay [16] is 0.0332 µM (active); in [17], 5.26 µM (active).

In the case of `CCN1CCN(Cc2ccc(-c3cc4c(N[C@H](C)c5ccccc5)ncnc4[nH]3)cc2)CC1`, the Potency in [1] was 0.0743 µM (active); in assay [2], 8.33 µM (active); in assay [3], 5.9 µM (active); in assay [4], 0.469 µM (active); in assay [5], 0.418 µM (active); in assay [7], 2.09 µM (active). Moreover, the Potency in assay [20] was 0.0166 µM (active); in assay [9], 0.0469 µM (active); in assay [12] it was 0.935 µM (active); in assay [13] it was 18.7 µM (active); in [16], 3.32 µM (active).

Values taken from PubChem BioAssay (NCATS).
